Many of the other results were omitted from the sample, so hits are more common in it than they were.
Shiga inhibitor – blocks Shiga toxin action in Vero cells; Vero cells, Shiga toxin protein synthesis inhibition reporter; inhibition, % at 38.7 µM; 9.2% of 290,000 active; AID 2315; in the data active means inhibition mostly above about 28%, no sharp cut-off; inactive means mostly below about 43%; further: 0% is about no effect
TbPYK inhibitor – blocks Trypanosoma brucei pyruvate kinase; Q57TT1; TbPYK enzyme, Kinase-Glo Plus ATP luminescence, 45 min; Potency, µM (series often up to 76.8 µM), for inactives: top-dose activity, negative = inhibition, actives largely listed as inhibitors; 0.12% of 410,000 active; further: potency means the concentration at half of the fitted maximal effect; on the % scale 0 is the no-effect control and ±100 the full control effect; nearly all actives have a fitted effect of over 50% in size
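TbPYK + substrate in 50 mM TEA pH 7.2, 100 mM KCl, 10 mM MgCl2, 0.05% BSA, 0.01% Tween-20; cpd pinned; ADP 130 uM final; 45 min RT; Kinase-Glo Plus 10 min; luminescence endpoint.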
Cycloheximide cs – counter-screen for Shiga toxin inhibitors: cycloheximide protein synthesis inhibition | cell reporter, cycloheximide protein synthesis inhibition counterscreen | max response, % | 12% of 300,000 active; in the data active means max response mostly above about 13%, no sharp cut-off; inactive means mostly below about 14%; further: read at 38.3 µM for the half of the compounds with a filed dose; 0% is about no effect
LmPK inh – inhibitors of Leishmania mexicana pyruvate kinase; AID 1721; Potency, µM (series often up to 57.5 µM), for inactives: at the highest dose activity change, negative = inhibition, most hits filed as inhibitors; purified LmPK, Kinase-Glo ATP luminescence, 1 h; Q27686; 0.37% of 290,000 active; further: potency means the concentration at half of the fitted maximal effect; on the % scale 0 is the no-effect control and ±100 the full control effect
Target sequence (Q27686 whole entry, looked up): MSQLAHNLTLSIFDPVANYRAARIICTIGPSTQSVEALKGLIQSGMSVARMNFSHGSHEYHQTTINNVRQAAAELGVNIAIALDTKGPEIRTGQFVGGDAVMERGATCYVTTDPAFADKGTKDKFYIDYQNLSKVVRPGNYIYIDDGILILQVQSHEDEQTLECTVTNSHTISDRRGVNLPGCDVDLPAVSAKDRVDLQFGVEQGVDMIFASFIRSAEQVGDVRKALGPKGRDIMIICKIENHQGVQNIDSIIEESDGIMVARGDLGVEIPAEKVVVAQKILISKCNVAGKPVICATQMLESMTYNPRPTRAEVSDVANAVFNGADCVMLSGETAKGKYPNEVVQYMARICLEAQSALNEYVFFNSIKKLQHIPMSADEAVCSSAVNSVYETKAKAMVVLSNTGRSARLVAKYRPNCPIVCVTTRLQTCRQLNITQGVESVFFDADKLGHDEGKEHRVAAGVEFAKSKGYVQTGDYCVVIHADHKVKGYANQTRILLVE
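qHTS format; LmPK 0.1 nM; substrates PEP 0.5 mM and ADP 0.1 mM. One-hour room-temperature incubation, then coupled luciferase luminescence; 0.5 nM enzyme wells mark activation.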
Sm TGR inh – inhibitors of Schistosoma mansoni thioredoxin glutathione reductase | Q962Y6 | purified TGR, DTNB reduction, TNB absorbance 405 nm | Potency, µM (titrated, usually from 114 µM), for inactives: at the highest dose activity change, negative = inhibition, hits mostly inhibitors | 3% of 360,000 active; further: potency means the concentration at half of the fitted maximal effect; on the % scale 0 is the no-effect control and ±100 the full control effect; nearly all actives have a fitted effect of over 60% in size
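First, TGR (20 nM dispensed) and NADPH were mixed with compound. Second, a 15 min room-temperature incubation followed. Third, further NADPH and then DTNB were added to start the reaction. Finally, TNB absorbance was monitored kinetically.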
FBPA Giardia inh – inhibitors of Giardia lamblia fructose-1,6-bisphosphate aldolase | A8B2U2 | purified Giardia FBPA | Potency, µM (doses to about 59.6 µM), inactives show top-dose activity, negative = inhibition, actives largely listed as inhibitors | 0.71% of 290,000 active | AID 2451; further: potency means the concentration at half of the fitted maximal effect; on the % scale 0 is the no-effect control and ±100 the full control effect; nearly all actives have a fitted effect of over 55% in size
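40 nM FBPA preincubated 10 min at RT with compound (up to 57.5 uM final), then substrate plus GAPDH/TPI/NAD/arsenate coupling and diaphorase/resazurin added. Fluorescence read after 20 min at RT, 525/598 nm.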
An asterisk follows results filed as active; ? = inconclusive; · = no result given; [ ] = another dose, or the depositor's remark. Unless noted, the call rests on the fitted dose curve; in most records, active means well fitted curve in the direction sought with a large enough effect; inconclusive means small, poorly fitted or top-dose-only effect, or another doubt; inactive means no such curve, though single readings can be large; an effect the other way counts as inactive or inconclusive.

SMILES	Shiga inhibitor	TbPYK inhibitor	Cycloheximide cs	LmPK inh	Sm TGR inh	FBPA Giardia inh
CCOC(=O)C1(Cc2cccc(Cl)c2)CCCN(C(=O)c2cnn(CC)c2)C1 (centres undefined)	39*	3%	22*	-5%	2%	5%
CCN(CC)C(=O)c1ccc(C(=O)c2ccccc2)cc1	37	4%	32*	1%	-19%	3%
CC1CC(C)(C)NC(=S)N1CCCC(=O)NCCc1ccc(Cl)cc1 (centres undefined)	19	-3%	-1	0%	7%	2%
COc1ccc(OCc2cc(C(=O)NC3Cc4ccccc4C3)no2)c(Cl)c1	13	0%	-4	-4%	2%	-2%
S=c1nc(Cc2ccc(Cl)cc2)[nH]c2ccccc12	-8	-1%	13*	-7%	1%	3%
CN(C)S(=O)(=O)c1ccc2nc(NC(=O)c3cccnc3)sc2c1	107*	-16%	29*	-6%	-27%	0%
COc1ccc(-c2nnn(Cc3ccccc3F)n2)cc1	96*	-3%	49*	2%	-11%	6%
O=C(CNC(=O)c1ccc(Cl)cc1Cl)NCC1CCCO1 (centres undefined)	-5	-4%	-2	5%	-18%	5%
CCOC(=O)c1ccc(NC(=O)Nc2cc(C)on2)cc1	39*	-5%	32*	-6%	6%	-2%
Cc1nn(CC(=O)N(C)Cc2ccccc2)c(=O)c2cccn12	46*	0%	15	-8%	6%	·
Cc1ccccc1NC(=O)C1CCC(CNS(=O)(=O)c2ccc3c(c2)C(C)(C)C(=O)N3C)CC1 (centres undefined)	·	-1%	·	·	24%	·
Cc1ccc2c(c1)OC(c1ccc3c(c1)OCCO3)CC2=O (centres undefined)	67*	-1%	29*	-2%	13%	14%
COc1ccc(-c2csc(NC(=O)c3ccc(S(C)(=O)=O)cc3)n2)cc1	72*	1%	33*	1%	3%	-1%
C/C(=N/NC(=O)c1cccs1)c1c(C)[nH]n(-c2nc3ccccc3s2)c1=O	20	?	11	20µM*	-6%	-23%
O=C(Cn1ccsc1=NC(=O)C(F)(F)F)c1ccccc1	71	-1%	30*	5%	8%	-1%
CCCOc1ccc(N2C(=O)CC(SCCc3nc4ccccc4[nH]3)C2=O)cc1 (centres undefined)	-10	-10%	-1	-9%	-13%[57.1 µM]	-7%
C1=CC2c3ccccc3NC(c3ccncc3)C2C1 (centres undefined)	-15	?	5	-8%	2.5µM*	?
Cc1ccc(NC(=O)Cc2noc3ccccc23)nc1	59*	5%	23*	-4%	7%	-1%
O=C(Cn1ncc(Cl)c(Cl)c1=O)N1CCN(S(=O)(=O)c2ccc3ccccc3c2)CC1	-36	-1%	-10	-1%	22µM*	6%
Cc1nnc(NC2=NCCC2)o1	10	6%	12	5%	5%	-7%
Cc1cc(C)nc(SCC(=O)c2ccc([N+](=O)[O-])cc2)n1	8	-2%	1	0%	-23%	11%
Cc1ccc2nc(-c3ccc(Cl)c(NC(=O)COc4ccc([N+](=O)[O-])cc4)c3)oc2c1	·	1%	·	·	5%	·
COC(=O)[C@@]1(Cc2ccc(OC)cc2)[C@H]2c3cc(C(=O)N4CCCC4)n(Cc4cc(C)n(C)n4)c3C[C@H]2CN1C(=O)c1ccccc1	·	2%	·	·	·	-1%
Cn1ccnc1SCC(=O)c1ccc(F)cc1	·	-5%	·	·	·	·
CCOC(=O)N1CCN(c2nc3c(C)cccn3c(=O)c2C=O)CC1	-1	0%	-5	3%	40µM*	-1%
SMILES	Shiga inhibitor	TbPYK inhibitor	Cycloheximide cs	LmPK inh	Sm TGR inh	FBPA Giardia inh
COc1ccc(S(=O)(=O)NCC2CCCN(Cc3ccc(C)o3)C2)cc1 (centres undefined)	-3	0%	-2	4%	35µM*	3%
CCCOc1ccc(CNC(=O)C2CCCN(c3nc4c(C)cc(C)cc4s3)C2)cc1 (centres undefined)	·	0%	·	·	5%	·
CSc1cccc(NC(=O)CC(c2cccs2)N2Cc3ccccc3C2=O)c1 (centres undefined)	·	-5%	·	·	27%	·
O=C(C1=C(O)C(=O)N(CCN2CCOCC2)C1c1cccc(O)c1)c1cc2ccccc2o1 (centres undefined)	-6	-2%	-1	3%	?	14%
CC1CN(S(=O)(=O)c2cccc(C(=O)N(Cc3nnc(-c4ccccc4Cl)o3)C3CC3)c2)CC(C)O1 (centres undefined)	·	2%	·	·	-1%	·
CC1=C(C(=O)OCC2CCCCC2)C(c2ccc(Cl)cc2)CC(=O)N1 (centres undefined)	·	4%	·	·	-4%	·
O=C(NC1CCCCC1)N(Cc1nc2ccccc2c(=O)[nH]1)C1CCCCC1	65*	2%	25*	-1%	0%	-6%
Cc1ccc(/C=C(\C#N)C(=O)Nc2c(C)cccc2C)s1	-19	-12%	-1	7%	-4%	0%
O=C(/C=C/c1cccc(Br)c1)c1ccc2c(c1)OCO2	62*	-6%	25*	-8%	?	·
CC(=O)NCCC(=O)Nc1nc(-c2ccccc2Cl)cs1	22	-4%	8	-1%	-2%	-2%
Cc1ccsc1/C=C1\CCc2ccccc2C1=O	26	?	41*	?	14%	-3%
COc1ccc(C(=O)CC(=O)c2ccccc2O)cc1OC	79*	-5%	34*	-2%	·	4%
CC(=O)c1sc(NC(=O)c2c(F)cccc2F)nc1-c1ccccc1	23	-11%	11	-3%	-8%	-1%
Cn1c(=O)cc(SCC(=O)N2CCN(c3ccc(F)cc3)CC2)c2ccc(Cl)cc21	·	18%	·	·	-1%	·
Cc1cccc(N2C(=O)NC(=O)/C(=C\C=C\c3ccco3)C2=O)c1	42	-14%	20*	12%	?	-10%
Cc1cccc(NC(=O)Cn2c(SCC(=O)NCc3ccccc3)nc3ccccc32)c1C	·	5%	·	·	-20%	·
CCC(=O)c1ccc(SC(=O)N(C)C)cc1O	27	-2%	15*	1%	1%	-1%
CC1(Cn2ccnn2)[C@H](C(=O)O)N2C(=O)C[C@H]2S1(=O)=O (some centres undefined)	-3	-10%	-2	·	·	-7%
CCCOc1ccc(-c2nnc(-c3cccs3)o2)cc1	107*	-10%	51*	-2%	-8%	7%
O=C(c1ccc2c(c1)N(Cc1ccccc1)C(=O)c1ccccc1S2(=O)=O)N1CCN(c2ccccn2)CC1	·	3%	·	·	4%	·
COc1ccc(CNC(=O)CC(C)n2nc(C)cc2C)cc1 (centres undefined)	·	-6%	·	·	4%	·
CCn1c(Cc2c(C)[nH]c3ccccc23)nnc1SCC(N)=O	-10	-12%	1	-8%	45µM*	-3%
CCC(=O)Nc1ccc(C(=O)Nc2cccc(C)n2)cc1	62*	-6%	35*	-18%	13%	-13%
COc1cc(SC)ccc1C(=O)OCC(=O)NC1CC1	48	-10%	26*	2%	47%	3%
CC1CCC(=O)N(CCSc2ccccc2)CC1 (centres undefined)	37*	-4%	25*	0%	2%	10%
